Measurements as given in ChEMBL document CHEMBL3988442, “University of Dundee, Small-Polar-MMV Screening Library” (2021).
For part of these data: Entries with a potency or affinity are not part of this list.

Legend:
Parameters in all cases: scale not given: direction of the effect not stated beside the values
[1] = target: Protein translocase subunit SecA (Escherichia coli (strain K12)) (UniProt P10408); assay: Assay to Identify E. coli SecA ATPase Inhibitors; format: functional; conditions: 30 µM
Sequence of Protein translocase subunit SecA (Escherichia coli (strain K12)) (P10408 whole entry): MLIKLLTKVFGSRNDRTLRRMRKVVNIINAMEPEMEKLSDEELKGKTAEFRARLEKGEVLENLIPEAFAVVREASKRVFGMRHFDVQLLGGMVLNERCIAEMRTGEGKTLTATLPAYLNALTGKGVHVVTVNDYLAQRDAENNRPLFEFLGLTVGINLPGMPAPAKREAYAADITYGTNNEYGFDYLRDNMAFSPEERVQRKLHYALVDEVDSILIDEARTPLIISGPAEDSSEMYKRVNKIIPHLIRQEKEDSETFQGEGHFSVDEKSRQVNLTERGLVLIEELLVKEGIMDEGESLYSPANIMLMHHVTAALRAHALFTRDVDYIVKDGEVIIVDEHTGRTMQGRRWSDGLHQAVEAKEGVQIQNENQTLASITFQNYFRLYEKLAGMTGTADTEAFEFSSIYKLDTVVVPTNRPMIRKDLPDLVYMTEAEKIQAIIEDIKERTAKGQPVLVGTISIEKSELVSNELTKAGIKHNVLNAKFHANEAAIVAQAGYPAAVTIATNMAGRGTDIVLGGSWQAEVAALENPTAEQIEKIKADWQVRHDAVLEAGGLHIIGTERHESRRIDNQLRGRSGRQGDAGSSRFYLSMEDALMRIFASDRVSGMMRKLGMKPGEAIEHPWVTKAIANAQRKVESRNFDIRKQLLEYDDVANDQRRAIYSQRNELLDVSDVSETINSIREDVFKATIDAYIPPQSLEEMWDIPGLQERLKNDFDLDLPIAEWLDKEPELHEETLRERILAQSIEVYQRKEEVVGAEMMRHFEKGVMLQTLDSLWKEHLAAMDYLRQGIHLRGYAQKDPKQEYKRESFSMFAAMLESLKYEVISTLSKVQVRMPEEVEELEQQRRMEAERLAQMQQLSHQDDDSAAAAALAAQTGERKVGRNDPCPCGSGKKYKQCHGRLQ

[2] = target: T1, Ubiquitin-activating enzyme e1, putative (Leishmania donovani (strain BPK282A1)) (UniProt E9BSI1); assay: Leishmania donovani Ubiquitin Activating Enzyme (LdE1); format: functional; conditions: 30 µM
T1 sequence (whole entry): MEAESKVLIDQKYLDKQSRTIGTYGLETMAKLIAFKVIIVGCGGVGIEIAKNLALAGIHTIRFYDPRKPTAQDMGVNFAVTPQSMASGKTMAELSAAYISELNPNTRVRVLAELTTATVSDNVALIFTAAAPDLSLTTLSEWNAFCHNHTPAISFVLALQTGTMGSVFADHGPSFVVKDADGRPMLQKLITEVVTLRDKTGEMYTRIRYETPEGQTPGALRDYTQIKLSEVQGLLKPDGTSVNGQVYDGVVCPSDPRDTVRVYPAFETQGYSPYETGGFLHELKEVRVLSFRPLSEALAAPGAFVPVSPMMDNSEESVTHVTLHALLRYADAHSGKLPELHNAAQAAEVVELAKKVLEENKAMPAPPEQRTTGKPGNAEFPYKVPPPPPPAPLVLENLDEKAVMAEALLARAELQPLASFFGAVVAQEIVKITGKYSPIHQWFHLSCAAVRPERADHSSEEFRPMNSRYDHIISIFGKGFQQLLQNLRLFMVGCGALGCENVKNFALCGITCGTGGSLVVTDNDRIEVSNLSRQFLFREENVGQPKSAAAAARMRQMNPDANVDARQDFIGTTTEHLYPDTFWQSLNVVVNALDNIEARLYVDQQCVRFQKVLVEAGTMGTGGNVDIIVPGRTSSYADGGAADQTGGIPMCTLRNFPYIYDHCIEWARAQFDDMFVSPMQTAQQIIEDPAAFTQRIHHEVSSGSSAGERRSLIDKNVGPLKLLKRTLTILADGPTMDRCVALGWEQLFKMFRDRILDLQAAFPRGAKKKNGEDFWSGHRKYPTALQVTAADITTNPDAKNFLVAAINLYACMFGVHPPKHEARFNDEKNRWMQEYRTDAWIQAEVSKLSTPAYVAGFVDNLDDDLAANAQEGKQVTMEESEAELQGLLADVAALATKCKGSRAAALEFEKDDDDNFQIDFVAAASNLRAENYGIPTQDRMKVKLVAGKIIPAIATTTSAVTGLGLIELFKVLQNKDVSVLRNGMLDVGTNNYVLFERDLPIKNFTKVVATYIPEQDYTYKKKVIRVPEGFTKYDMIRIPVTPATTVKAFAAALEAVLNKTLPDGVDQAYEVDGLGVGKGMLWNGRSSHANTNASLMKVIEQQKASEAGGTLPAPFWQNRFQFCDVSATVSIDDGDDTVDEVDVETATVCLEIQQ

[3] = target: AMP-activated protein kinase, AMPK (Homo sapiens) (UniProt P54646+O43741+P54619+Q9UGJ0+Q9Y478+Q13131+Q9UGI9); assay: AMP-dependent Kinase enzyme assay. An in vitro enzyme assay that detects ADP turnover that is directly proportional to AMPK activity. This uses naive AMPK that is activated during the assay with MK-8722; format: functional; conditions: 30 µM
[4] = target: Sialic acid-binding Ig-like lectin 9 (Homo sapiens) (UniProt Q9Y336); assay: Hs-Siglec9 ALPHAscreen SOP 20170721; conditions: 10 µM
Sequence of Sialic acid-binding Ig-like lectin 9 (Homo sapiens) (Q9Y336 whole entry): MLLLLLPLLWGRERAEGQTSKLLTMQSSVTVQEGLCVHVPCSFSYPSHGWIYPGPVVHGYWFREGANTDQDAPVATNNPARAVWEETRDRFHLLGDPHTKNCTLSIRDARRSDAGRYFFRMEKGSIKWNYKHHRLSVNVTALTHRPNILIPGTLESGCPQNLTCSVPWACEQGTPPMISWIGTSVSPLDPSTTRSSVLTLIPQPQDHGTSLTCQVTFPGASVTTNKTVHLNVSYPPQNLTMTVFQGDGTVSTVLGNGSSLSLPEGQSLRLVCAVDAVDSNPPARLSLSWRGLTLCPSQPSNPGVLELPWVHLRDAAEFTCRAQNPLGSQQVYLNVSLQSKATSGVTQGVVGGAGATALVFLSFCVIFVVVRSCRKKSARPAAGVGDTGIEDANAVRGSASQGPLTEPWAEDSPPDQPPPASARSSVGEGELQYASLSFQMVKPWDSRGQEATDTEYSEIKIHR

Trypanosoma cruzi = assay: Trypanosoma cruzi phosphomannomutase and mannose-1-phosphate guanylyltransferase assay; format: functional; conditions: 10 µM
[5] = target: T2, Arginase-2, mitochondrial (Homo sapiens) (UniProt P78540); assay: in vitro enzyme assay to detect the production of urea directly proportional to the activity of Arginase II; format: functional; conditions: 33.3 µM; also: in the data most compounds retested in dose-response had high values
T2 sequence (whole entry): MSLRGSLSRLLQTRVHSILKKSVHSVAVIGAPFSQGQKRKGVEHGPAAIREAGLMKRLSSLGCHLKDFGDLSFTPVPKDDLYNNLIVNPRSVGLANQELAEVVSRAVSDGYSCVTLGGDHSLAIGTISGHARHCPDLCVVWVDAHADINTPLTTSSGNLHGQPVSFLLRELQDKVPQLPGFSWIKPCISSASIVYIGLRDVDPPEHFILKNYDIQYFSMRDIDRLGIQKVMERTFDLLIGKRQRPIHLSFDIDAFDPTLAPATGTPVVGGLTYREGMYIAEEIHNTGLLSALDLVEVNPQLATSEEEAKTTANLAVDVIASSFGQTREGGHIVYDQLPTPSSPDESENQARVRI

[6] = target: T3, Proteasome subunit beta (Trypanosoma cruzi) (UniProt O96673); assay: Trypanosoma cruzi proteasome chymotrypsin-like activity (TcProtChymo) assay.; also: in the data most compounds retested in dose-response had high values; format: functional; conditions: 9.37 µM
T3 sequence (whole entry): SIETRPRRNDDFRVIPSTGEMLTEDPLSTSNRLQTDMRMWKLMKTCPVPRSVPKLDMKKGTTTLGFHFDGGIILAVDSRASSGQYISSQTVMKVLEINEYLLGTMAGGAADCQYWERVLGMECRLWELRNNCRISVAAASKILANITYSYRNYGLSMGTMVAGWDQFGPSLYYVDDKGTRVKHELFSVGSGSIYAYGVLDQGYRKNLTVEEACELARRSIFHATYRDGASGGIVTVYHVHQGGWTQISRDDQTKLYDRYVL

Homo sapiens = organism: Homo sapiens; assay: To identify inhibition of the IFN signalling (Jak-Stat) pathway via expression of an eGFP reporter gene under the control of an IFN-stimulated response element (ISRE) containing MxA promoter.; format: functional; conditions: 30 µM
[7] = target: T4, Tyrosyl-tRNA synthetase, putative (Trypanosoma cruzi (strain CL Brener)) (UniProt Q4DSP6); assay: Trypanosoma cruzi tyrosyl tRNA synthetase (TcYRS) _High Tyrosine SOP; format: functional; conditions: 30 µM; also: in the data most compounds retested in dose-response had high values
T4 sequence (whole entry): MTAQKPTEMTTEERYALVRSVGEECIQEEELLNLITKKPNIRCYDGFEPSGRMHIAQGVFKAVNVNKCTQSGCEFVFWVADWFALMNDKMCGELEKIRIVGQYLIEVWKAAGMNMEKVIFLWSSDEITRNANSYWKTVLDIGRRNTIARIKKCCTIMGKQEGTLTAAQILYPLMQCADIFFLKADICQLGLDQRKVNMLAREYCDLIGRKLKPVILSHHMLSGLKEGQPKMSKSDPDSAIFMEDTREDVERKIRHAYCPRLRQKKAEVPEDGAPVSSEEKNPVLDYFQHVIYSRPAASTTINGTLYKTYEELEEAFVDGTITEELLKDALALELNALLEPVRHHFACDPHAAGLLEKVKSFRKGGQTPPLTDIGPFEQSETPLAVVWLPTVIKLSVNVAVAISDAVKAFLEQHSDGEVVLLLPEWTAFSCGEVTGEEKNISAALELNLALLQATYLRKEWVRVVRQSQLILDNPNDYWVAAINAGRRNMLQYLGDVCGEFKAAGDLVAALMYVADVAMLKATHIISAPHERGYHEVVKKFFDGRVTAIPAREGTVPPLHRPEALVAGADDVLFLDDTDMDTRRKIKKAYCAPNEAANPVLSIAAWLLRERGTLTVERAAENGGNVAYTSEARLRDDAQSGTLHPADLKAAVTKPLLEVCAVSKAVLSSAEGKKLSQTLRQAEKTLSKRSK

[8] = target: T4, Tyrosyl-tRNA synthetase, putative (Trypanosoma cruzi (strain CL Brener)); assay: Trypanosoma cruzi tyrosyl tRNA synthetase (TcYRS) SOP; format: functional; conditions: 30 µM
[9] = target: Chromo domain-containing protein 1 (Saccharomyces cerevisiae (strain ATCC 204508 / S288c) (Baker's yeast)) (UniProt P32657); assay: ScCHD-1 Enzyme Inhibition Assay; format: functional; conditions: 30 µM; also: in the data most compounds retested in dose-response had high values
Sequence of Chromo domain-containing protein 1 (Saccharomyces cerevisiae (strain ATCC 204508 / S288c) (Baker's yeast)) (P32657 whole entry, the tested form may be a part): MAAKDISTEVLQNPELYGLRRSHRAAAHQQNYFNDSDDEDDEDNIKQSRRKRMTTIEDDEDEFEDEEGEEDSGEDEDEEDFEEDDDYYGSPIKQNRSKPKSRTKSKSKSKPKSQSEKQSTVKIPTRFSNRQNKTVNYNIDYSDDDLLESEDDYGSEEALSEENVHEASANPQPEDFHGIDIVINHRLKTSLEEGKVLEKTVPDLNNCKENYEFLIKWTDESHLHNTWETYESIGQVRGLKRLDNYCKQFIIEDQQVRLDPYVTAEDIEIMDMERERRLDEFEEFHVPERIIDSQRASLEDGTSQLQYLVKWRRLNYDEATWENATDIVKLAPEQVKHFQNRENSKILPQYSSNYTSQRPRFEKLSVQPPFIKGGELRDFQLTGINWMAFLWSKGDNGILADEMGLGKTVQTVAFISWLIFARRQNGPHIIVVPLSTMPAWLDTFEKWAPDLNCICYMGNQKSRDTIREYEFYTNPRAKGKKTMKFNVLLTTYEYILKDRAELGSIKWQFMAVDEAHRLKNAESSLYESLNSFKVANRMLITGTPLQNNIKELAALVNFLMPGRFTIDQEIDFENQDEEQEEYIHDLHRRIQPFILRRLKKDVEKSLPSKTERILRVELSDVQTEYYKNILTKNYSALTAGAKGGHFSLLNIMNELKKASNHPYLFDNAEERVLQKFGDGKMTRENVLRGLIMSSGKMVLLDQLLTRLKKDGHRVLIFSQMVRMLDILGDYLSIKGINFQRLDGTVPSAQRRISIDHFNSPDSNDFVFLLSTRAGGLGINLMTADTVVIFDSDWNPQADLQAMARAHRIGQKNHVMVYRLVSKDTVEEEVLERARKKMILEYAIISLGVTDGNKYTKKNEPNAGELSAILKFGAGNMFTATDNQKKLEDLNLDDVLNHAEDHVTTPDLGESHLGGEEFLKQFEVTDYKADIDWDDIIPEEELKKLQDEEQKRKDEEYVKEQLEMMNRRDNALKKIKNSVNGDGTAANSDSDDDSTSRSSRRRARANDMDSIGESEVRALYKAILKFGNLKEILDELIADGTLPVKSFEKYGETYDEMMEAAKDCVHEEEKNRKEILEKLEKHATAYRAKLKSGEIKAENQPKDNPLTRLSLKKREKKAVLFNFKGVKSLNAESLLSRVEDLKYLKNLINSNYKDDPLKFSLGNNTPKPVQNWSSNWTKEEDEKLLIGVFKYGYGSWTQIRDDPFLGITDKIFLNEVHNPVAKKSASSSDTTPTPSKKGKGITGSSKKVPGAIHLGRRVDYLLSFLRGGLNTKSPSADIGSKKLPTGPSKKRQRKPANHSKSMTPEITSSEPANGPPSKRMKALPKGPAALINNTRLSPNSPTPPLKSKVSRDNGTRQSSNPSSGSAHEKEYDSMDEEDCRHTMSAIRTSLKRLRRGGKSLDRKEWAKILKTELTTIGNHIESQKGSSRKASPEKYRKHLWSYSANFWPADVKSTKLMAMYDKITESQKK

SMILES	Percent Effect [1] [%]	Percent Effect [2] [%]	Percent Effect [3] [%]	Percent Effect [4] [%]	Percent Effect (Trypanosoma cruzi) [%]	Percent Effect [5] [%]	Percent Effect [6] [%]	Percent Effect (Homo sapiens) [%]	Percent Effect [7] [%]	Percent Effect [8] [%]	Percent Effect [9] [%]
COc1ccc(CN2CCCC2Cn2nc(C)nc2C)cc1F (stereo unspecified)	-3.83	6.33	4.88	0.831	-0.718	2.8	8.58	3.7	5.21	7.59	-16.6
COc1cccc(N2CCN(Cc3ccc(NC(C)=O)cc3)CC2=O)c1	-2.84	18.1	-5.61	20.1	6.51	10.2	11.6	4.1	4.21	15.4	-2.22
O=C(NCC(Cc1cccc(F)c1)N1CCCC1=O)c1ccccc1 (stereo unspecified)	-6.41	-5.48	27.6	-11	-5.68	0	13.1	6.32	1.07	5	-2.23
COc1ccc(F)c(CN2CCC(c3cc(O)nc(C)n3)C2)c1 (stereo unspecified)	-8.36	23	-0.897	-0.78	5.93	-3.94	15.3	11.7	5.38	14.3	-15
CCCOc1cc(CNC(=O)Nc2cccnc2N2CCCC2)ccn1	-1.55	-2.7	-14.8	5.9	-1.04	4.81	5.77	6.16	-0.493	3.7	-5.59
CN(C)[C@@H]1CCN(c2ncccn2)[C@H]1Cc1ccncc1	-4.35	2.6	-0.281	0.217	5.01	1.38	2.5	-12.2	1.07	3.7	-1.65
Cc1cc(CNC(=O)NC(C)c2ccncc2)no1 (stereo unspecified)	-0.908	7.79	2.08	2.87	-8.36	-1.38	12.7	11.9	2.15	6.17	-1.85
CCc1nc(CC(=O)N2CCn3c(nnc3C(F)(F)F)C2)cs1	-2.58	0	6.61	5.79	0.564	4.98	3.17	-25.8	-0.49	0	-6.79
Cc1cc(F)ccc1S(=O)(=O)NCc1cccc(C(=O)N2CCCC2)c1	-5.18	15.6	2.25	0.935	2.64	-12	2.34	26.5	6.67	9.41	-12.9
CN(C)CCNC(=O)c1ccc(OC2CCN(S(C)(=O)=O)CC2)c(Cl)c1	-6.99	18.9	-3.92	19.3	8.5	3.23	13.8	-5.52	7.53	21	-4.57
Cc1nc(N2CC[C@@H](NC(=O)c3cnccn3)[C@H](O)C2)c2ccsc2n1	0.273	8.11	-4.4	15.3	2.7	3.33	2.41	46.9	5.82	19.5	-3.51
COc1ccccc1CNC(=O)C1=NN(c2ccc(C)cc2)C(=O)CN1	-2.03	13.5	-0.556	34.6	-3.62	-0.248	15.2	98.2	-6.45	-3.7	-2.26
CN(C)c1cc(CNC(=O)c2ccc(=O)[nH]n2)ccn1	-2.65	18.2	-1.88	-14.6	3.82	-2.32	17.9	4.06	9.52	30.6	-19.7
CC(CCN1CCn2nc(CNC(=O)N(C)C)cc2C1)c1ccccc1 (stereo unspecified)	-0.0552	5.41	-1.77	16.6	4.25	8.1	6.9	16.3	6.88	19.5	-3.46
CC(=O)Nc1nc(C(=O)N2CCCC(n3ccnc3)C2)cs1 (stereo unspecified)	-2.04	-7.89	-5.64	-2.76	-6.44	3.6	-6.34	-6.45	2.46	1.24	5.04
Cc1ncsc1CN1C[C@@H]2COC[C@]2(COc2ccc(C#N)cn2)C1	-3.44	-5.48	-1.94	1.31	7.74	-3.59	2.31	-1.06	1.04	3.7	2.89
CC(C(N)=O)N(C)CCCc1cc(-c2ccccc2)no1 (stereo unspecified)	-2.48	13.5	3.69	0.652	-9.75	-0.185	7.54	10.5	5.94	13.4	-3.63
Cc1ccc(CN2CCn3c(C(=O)N(C)C)cnc3C2)s1	-2.48	10.7	8.35	-0.423	-4.53	3.5	7.67	3.77	3.19	8.97	-5.78
CC(=O)Nc1ncc(S(=O)(=O)Nc2ccc(F)cc2F)s1	-1.2	9.33	-2.12	-4.17	-6.68	-5.11	19	12.9	3.17	10.3	-9.04
CCOCC1CN(C(=O)c2cccn2C)Cc2cnn(CC3CC3)c21 (stereo unspecified)	-4.01	5.2	-0.603	8.24	0.69	-12.3	3.48	6.88	11.6	16.7	-8.59
O=C(NC[C@H]1OC[C@@H]2CCN(C(=O)c3ccco3)C[C@@H]21)C1CC1	-4.23	2.7	1.41	-2.71	-3.81	5.21	10.6	-3.1	2.15	11.1	-4.6
